The experiment has as its system Trichuris muris adult worms. As to the kind of experiment: mean motility score (Paragon pixel variance) of adult worms (arbitrary units); higher = more motile worms, i.e. less anthelmintic effect; extreme values may be limits of the assay. The conditions noted are these: 100 µM; 24 h. An outline of the steps: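 Films of 200 frames spaced 100 ms apart were taken on an automated phenotyping platform after worms had spent 24 h at 37°C and 5% CO2. Those worms were single adult Trichuris muris from infected NOD SCID mice, each in a 96-well plate well with 100 μL RPMI-1640 plus antibiotics and drug at 100 μM (1% v/v DMSO). Paragon pixel-variance analysis produced the motility score, averaged over replicate wells. Testing used three worms in three wells per drug across three separate occasions, with vehicle and positive controls.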
On to `Cc1nnc(NS(=O)(=O)c2ccc(N)cc2)s1` [sulfamethizole], for which the mean motility score was found to be 3570.

Molecule `CC(=O)Nc1ccc(O)cc1` [acetaminophen] returned a mean motility score of 2180. With `CN(C)CCC=C1c2ccccc2CCc2ccccc21.Cl` [amitriptyline hydrochloride] the figure was 0; with `CC/C(=C(\c1ccccc1)c1ccc(OCCN(C)C)cc1)c1ccccc1` [tamoxifen], 165; with `CNCc1ccc(-c2[nH]c3cc(F)cc4c3c2CCNC4=O)cc1` [rucaparib], 1130. For `CCCC(=O)O[C@]1(C(=O)COC(C)=O)CC[C@H]2[C@@H]3C[C@H](F)C4=CC(=O)C=C[C@]4(C)[C@@]3(F)[C@@H](O)C[C@@]21C` [difluprednate], the mean motility score came to 3520. With `CN(C)c1nc(N(C)C)nc(N(C)C)n1` [altretamine] the figure was 3430; with `CCCN1CCCC[C@H]1C(=O)Nc1c(C)cccc1C` [ropivacaine], 2600; with `Cc1cn(-c2cc(NC(=O)c3ccc(C)c(Nc4nccc(-c5cccnc5)n4)c3)cc(C(F)(F)F)c2)cn1` [nilotinib], 2370. The same measure for `CN1CCN(CCCN2c3ccccc3Sc3ccc(C(F)(F)F)cc32)CC1.Cl.Cl` [trifluoperazine dihydrochloride]: 0; for `NS(=O)(=O)c1cc2c(cc1Cl)NCNS2(=O)=O` [hydrochlorothiazide]: 3580; for `CN(C)C/C=C/C(=O)Nc1cc2c(Nc3ccc(F)c(Cl)c3)ncnc2cc1O[C@H]1CCOC1` [afatinib]: 0. Molecule `CN/C(=C\[N+](=O)[O-])NCCSCc1csc(CN(C)C)n1` [nizatidine] displayed a mean motility score of 3800. The same measure for `Nc1ncn([C@@H]2O[C@H](CO)[C@@H](O)[C@H]2O)c(=O)n1` [azacitidine]: 4300; for `CCOc1cc(N)c(Cl)cc1C(=O)NCC1CN(Cc2ccc(F)cc2)CCO1` (configuration not stated) [mosapride]: 2610. With `CN1Cc2c(N)cccc2C(c2ccccc2)C1` (configuration not stated) [nomifensine] the figure was 2230. With `Cl.Clc1ccccc1CN1CCc2sccc2C1` [ticlopidine hydrochloride] the figure was 663; with `O=c1oc2ccccc2c(O)c1Cc1c(O)c2ccccc2oc1=O` [dicumarol], 0; with `CN1CCN(C2=Nc3cc(Cl)ccc3Nc3ccccc32)CC1` [clozapine], 2870. Take `Cc1c(C(=O)NN2CCCCC2)nn(-c2ccc(Cl)cc2Cl)c1-c1ccc(Cl)cc1` [rimonabant]: the mean motility score came to 2060. The same measure for `CC/C=C\C/C=C\C/C=C\C/C=C\C/C=C\C/C=C\CCC(=O)O` [doconexent]: 4100; for `CCN(CC)CCOc1ccc2nc(N(C)C)sc2c1.Cl.Cl` [diamthazole dihydrochloride]: 4190. The same measure for `CCCCC1C(=O)N(c2ccccc2)N(c2ccccc2)C1=O` [phenylbutazone]: 1530; for `N[C@@H](CCC(=O)O)C(=O)O` [L-glutamate]: 3930.

Molecule `CCC[C@H](N[C@@H](C)C(=O)N1[C@H](C(=O)O)C[C@@H]2CCCC[C@@H]21)C(=O)OCC` [perindopril] registered a mean motility score of 3860.

In turn, `CC(=O)Oc1cc(C(C)C)c(OCCN(C)C)cc1C.Cl` [moxisylyte hydrochloride] displayed a mean motility score of 1780.

As to `CCN[C@H]1C[C@H](C)S(=O)(=O)c2sc(S(N)(=O)=O)cc21` [dorzolamide], the mean motility score came out at 2540.

`OCCO` [ethylene glycol] registered a mean motility score of 3150. The same measure for `N#CC[C@H](C1CCCC1)n1cc(-c2ncnc3[nH]ccc23)cn1` [ruxolitinib]: 3070; for `Cc1cc(C(C)(C)C)cc(C)c1C=C1NCCN1` [xylometazoline]: 3760; for `N[C@@H](CO)C(=O)O` [serine]: 2250. With `O=C(O)CNC(=O)c1ccccc1I` [iodohippurate] the figure was 3580. For `C#CCN(C)Cc1ccccc1` [pargyline], the mean motility score worked out at 2290. With `Cc1ccc(NC(=O)c2ccc(CN3CCN(C)CC3)cc2)cc1Nc1nccc(-c2cccnc2)n1` [imatinib] the figure was 3600; with `C[C@H](O)C(=O)Nc1c(I)c(C(=O)NC(CO)CO)c(I)c(C(=O)NC(CO)CO)c1I` [iopamidol], 2190; with `NC(=O)OCC(COC(N)=O)c1ccccc1` [felbamate], 5470. With `CC(O)(P(=O)(O)O)P(=O)(O)O` [etidronic acid] the figure was 3300.

For the origin of these results see the supplement of paper PMC10503962.
